Assay in all cases: NCI-60 one-dose screen, 48 h (100 = growth as untreated, 0 = no growth, -100 = all killed)
Settings in all cases: 10 µM

Test [1] has as its system HCT-15 colon.
Test [2] concerns HT29 colon.
Test [3] has as its system SNB-75 CNS.
Test [4] concerns SNB-19 CNS.
The subject of test [5] is U251 CNS.
For test [6], the system named is PC-3 prostate.
The subject of test [7] is SK-MEL-5 melanoma.
Test [8] deals with UACC-62 melanoma.
The subject of test [9] is LOX IMVI melanoma.
For test [10], the system named is SK-MEL-28 melanoma.
Test [11] concerns SK-MEL-2 melanoma.
Test [12] has as its system EKVX NSCLC.
The subject of test [13] is SN12C renal.
Test [14] has as its system UO-31 renal.
The subject of test [15] is TK-10 renal.
Test [16] concerns ACHN renal.
Test [17] has as its system CAKI-1 renal.
Test [18] relates to A498 renal.
Test [19] deals with CCRF-CEM leukemia.

The panel holds about 83,000 compounds, 20% with a hit somewhere; the sample as a whole holds those more often.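 Single-concentration screen, 48 h exposure, 96-well plates. Endpoint: percent growth. Below 10 = active.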 Unmarked numbers belong to inactive results. Activity calls are given as the source filed them.

On to `CNC(=O)c1cccc(N2CCc3c2ccc(NC(=O)Nc2ccc(N4CCN(C)CC4)c(C(F)(F)F)c2)c3F)c1`, for which the growth in test [1] is -89.8% (active); in test [2], -88.3% (active); in [3] it was 7.71% (active); in test [4], -84.7% (active); in test [5], -92.1% (active); in test [6] it was -51.8% (active). Also, the growth in test [7] was -100% (active); in [8], 88.9%; in [9], -100% (active); in test [10], -93.5% (active); in test [11], -53.2% (active); in test [12] it was -87% (active). For the same molecule, the growth in test [13] is -91.5% (active); in [14] it was -100% (active); in [15], -94.7% (active); in test [16], -100% (active); in [17], -81.5% (active); in test [18], 39.3%. Moreover, the growth in [19] is -42.1% (active).
Regarding `Cc1ccc(-c2nc3ccc(C(=O)N=Nc4c(O)[nH]c5ccc([N+](=O)[O-])cc45)cc3[nH]2)cc1`, the growth in test [1] was 104%; in [2], 66.6%; in test [3], 78.4%; in test [4] it was 55.4%; in test [5], 5.86% (active); in [6], 60.8%. Besides, the growth in [7] was 89.3%; in [8], 85.6%; in test [9], 54.9%; in [10], 60.4%; in test [11] it was 101%; in [12] it was 101%. Moreover, the growth in test [13] is 48.8%; in [14], 81.7%; in [15], 107%; in test [16], 97%; in [17] it was 95.9%; in test [18], 116%. Besides, the growth in [19] is 61.2%.
On to `COc1ccc(-c2nc(S(=O)(=O)c3ccc(C)cc3)c(S(=O)(=O)CC(=O)N(C)Cc3ccccc3)o2)cc1`, for which the growth in test [1] was -39.6% (active); in [2], 8.42% (active); in [3] it was 78.7%; in test [4], 72.1%; in [5] it was 23.6%; in [6], 63.7%. In addition, the growth is 78.4% in [7]; 46.7% in [8]; -91.1% (active) in [9]; 64.8% in test [10]; 51.1% in test [11]; 84.6% in test [12]. Moreover, the growth in [13] was 47.4%; in test [14], 34.8%; in test [15], 56%; in test [16] it was 6.56% (active); in test [17], 42.9%; in test [18], 132%. Also, the growth in test [19] was -35.9% (active).
For `O=C1N/C(=N\c2nccs2)S/C1=C\c1cccs1`, the growth is 17.4% in test [1]; 39.6% in test [2]; 69.6% in test [3]; 30.6% in test [4]; 29.5% in test [5]; 41.3% in [6]. Also, the growth in test [7] was -76.9% (active); in [8] it was -18.9% (active); in [9], 8.62% (active); in test [10], 14.6%; in test [11] it was 40.7%; in test [12], 19%. Besides, the growth in [13] is 45.8%; in test [14], 20.8%; in [15] it was 55.2%; in [16] it was 17.1%; in test [17], 20.2%; in [18], 73.2%. The growth in test [19] was 19.1%.
Take `CN1CCN(c2ccc(Nc3nc(NCCCNC(=O)c4ccc(F)cc4)c4sccc4n3)cc2)CC1`: the growth in [1] is 2.85% (active); in [2], 11.2%; in [3], 108%; in test [4], 86%; in test [5] it was 19.7%; in [6], 50.9%. Further, the growth in test [7] is 60.8%; in test [8] it was 63.7%; in [9], 13.4%; in test [10], -45.3% (active); in [11] it was 106%; in test [12], 87.8%. Further, the growth in test [13] is 78.8%; in test [14], 71.6%; in test [15], 119%; in [16], 36.7%; in test [17], 69.8%; in test [18], 129%. For the same molecule, the growth in test [19] was 18.8%.
Take `C=CC(=O)Nc1nc(-c2cccc(NS(=O)(=O)c3cccc4c(N(C)C)cccc34)c2)cs1`: the growth in [1] is -76.8% (active); in [2], -56.3% (active); in test [3] it was 5.83% (active); in [4], 15.6%; in test [5] it was -59% (active); in test [6], -26% (active). Also, the growth is -87.7% (active) in test [7]; -86.8% (active) in test [8]; -95.2% (active) in test [9]; -93.6% (active) in [10]; -62.7% (active) in [11]; 29% in [12]. Moreover, the growth is -56.6% (active) in [13]; -100% (active) in test [14]; -76.9% (active) in [15]; -79.8% (active) in test [16]; -87.5% (active) in test [17]; 25.7% in test [18]. Further, the growth in test [19] is -32% (active).
With `N#Cc1ccc(-c2nn(-c3ccc(C(=O)O)cc3)cc2CNc2cccc(Br)c2)cc1`, the growth in test [1] was 35.5%; in test [2], 50.7%; in test [3], 101%; in [4], 51.7%; in [5], 37%; in test [6], 40.1%. Further, the growth was 24.1% in test [7]; 41.8% in [8]; 13.2% in test [9]; 35.6% in test [10]; 71.7% in test [11]; 65.9% in [12]. Moreover, the growth in [13] is 59.2%; in test [14], 60.5%; in [15] it was 102%; in test [16], 66.8%; in [17], 73.4%; in test [18], 94.5%. Besides, the growth in test [19] is 23.7%.
On to `N[C@@H](CSSC[C@H](N)C(=O)Nc1ccc(OCC2CCCC2)cc1)C(=O)Nc1ccc(OCC2CCCC2)cc1`, for which the growth was -76.9% (active) in [1]; -93.3% (active) in test [2]; -96.3% (active) in test [3]; -95.6% (active) in test [4]; -86.6% (active) in test [5]; -87.3% (active) in [6]. Moreover, the growth in [7] is -100% (active); in test [8], -99.7% (active); in test [9] it was -96.1% (active); in test [10], -99% (active); in test [11], -93% (active); in [12], -90.2% (active). The growth is -98.5% (active) in test [13]; -100% (active) in test [14]; -95.5% (active) in test [15]; -100% (active) in [16]; -99.1% (active) in [17]; -85.4% (active) in test [18]. Also, the growth in test [19] was -60.5% (active).
